Screens from PubChem BioAssay.
Shown is part of a subset that was picked to be rich in hits.
CtBP-E1A inh: qHTS Assay for Inhibitors of the CtBP/E1A Interaction | CtBP / adenovirus E1A interaction (AlphaScreen) | AlphaScreen GST-E1A/His-CtBP binding, 1536-well; stronger effect = lower value | activity change, % (test concentration not listed) | actives 0.49% (n = 340,000)
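AlphaScreen with 125 nM GST-E1A and 125 nM His-CtBP (5X stocks) in Tris pH 8.0, 300 mM NaCl, BSA, Tween 20, TCEP. Compounds preincubated 2 h at 37 deg C, then glutathione donor/nickel acceptor beads added for 1 h at 37 deg C in dark.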
JMJD2E inh: qHTS Assay for Inhibitors of Human Jumonji Domain Containing 2E (JMJD2E); Lysine-specific demethylase 4E (Homo sapiens), B2RXH2; Potency, µM (titrated, usually from 57.1 µM), for inactives: at the highest dose activity change, negative = inhibition, hits mostly inhibitors; actives 1.6% (n = 230,000); JMJD2E catalytic domain, FDH-coupled NADH fluorescence (FDH is formaldehyde dehydrogenase);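 note: potency is the fitted concentration of half-maximal effect; 0% = wells with enzyme and -100% = buffer wells without enzyme; nearly all actives have a fitted effect of over 50% in size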
Target sequence (B2RXH2 1-337 limits assumed): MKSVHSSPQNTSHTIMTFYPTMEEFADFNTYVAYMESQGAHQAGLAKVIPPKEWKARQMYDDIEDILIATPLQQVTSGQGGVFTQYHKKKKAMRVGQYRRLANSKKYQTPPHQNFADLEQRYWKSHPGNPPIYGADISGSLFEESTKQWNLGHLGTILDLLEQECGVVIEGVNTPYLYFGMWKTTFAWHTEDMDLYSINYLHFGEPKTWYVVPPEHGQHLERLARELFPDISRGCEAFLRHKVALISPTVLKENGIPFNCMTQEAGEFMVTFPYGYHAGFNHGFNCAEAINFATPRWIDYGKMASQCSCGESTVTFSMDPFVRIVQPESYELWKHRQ
Six1-Eya2 inh: qHTS Assay for Inhibitors of the Six1/Eya2 Interaction; actives 0.56% (n = 360,000); Homeobox protein SIX1 (Homo sapiens) + Protein phosphatase EYA2 (Homo sapiens), …; activity change, % (concentration not given with the values); AlphaScreen GST-Six1/His-Eya2 binding, biochemical; stronger effect = lower value
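GST-Six1 + His-Eya2 (5X stock: 250/500 nM); Tris pH 8.0, 300 mM NaCl, 0.05% BSA, 0.02% Tween 20; GSH donor/Ni acceptor beads; 1 h 37 °C dark; AlphaScreen readout.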
L3MBTL1 block: qHTS Assay for the Inhibitors of L3MBTL1; AlphaScreen L3MBTL1–H3K9me1 peptide binding; Potency, µM (highest dose often 57.1 µM), without a hit: at the top dose activity, negative = inhibition, actives largely listed as inhibitors; actives 0.66% (n = 230,000); active = well fitted inhibition curve with a large enough effect; inconclusive = small, poorly fitted or top-dose-only effect; inactive = no such curve, though single readings can be large or run the other way; note: potency is the fitted concentration of half-maximal effect; nearly all actives have a fitted effect of over 60% in size
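First, the protein-peptide complex forms for 30 min at room temperature (L3MBTL1 50 nM, biotinylated H3K9me1 peptide 75 nM). Next, compounds are pin-transferred and incubated 30 min. Finally, AlphaScreen beads are added and read after 30 min.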
* = called active by the depositor; [ ] = another dose, or the depositor's remark. Cut-off read from the data, not from the text of the source, unless noted: active = activity change below about -65%; inconclusive = mostly about -30% to -63%; inactive = weaker than that. Unless noted, % is set by controls: 0 for no effect and ±100 for the full control effect.

What do the screens show for `NC(=O)C1CCN(C(=O)c2cc(-c3ccc(Cl)s3)nc3ccccc23)CC1`?
CtBP-E1A inh: -5.1; Six1-Eya2 inh: -0.6; L3MBTL1 block: 1.3%

What do the screens show for `O=C(O)c1cc(Nc2cc(Cl)c3nonc3c2[N+](=O)[O-])ccc1O`?
Six1-Eya2 inh: -79.3*

What do the screens show for `CC(C)(C)c1ccc(C(=O)Nc2ccc(C=C(C#N)C#N)cc2)cc1`?
CtBP-E1A inh: 7.4; JMJD2E inh: 11.2µM*; Six1-Eya2 inh: 0.5; L3MBTL1 block: 3.4%

Results for NC(Cc1c[nH]c2ccccc12)C(=O)NCC(=O)O (stereo not drawn) ?
JMJD2E inh: -6.5%

How did CC1(OC(=O)CCc2ccccc2)C(=O)C=C2C=C(c3ccc(C#N)cc3)OC=C2C1=O (stereo not drawn) do in these assays?
JMJD2E inh: -9.8%

How did O=C(CCN1CCN(C(c2ccccc2)c2ccccc2)CC1)N/N=C/c1ccc(O)cc1 do in these assays?
CtBP-E1A inh: -3.5; JMJD2E inh: 0.6%; Six1-Eya2 inh: -25.7; L3MBTL1 block: -8.9%

What do the screens show for `COc1cccc(-c2cc(NC=O)c3ncc(-c4cc(OC)c(OC)c(OC)c4)n3c2)c1`?
CtBP-E1A inh: inconclusive; Six1-Eya2 inh: -15.1

What do the screens show for `Cc1nc(-[n+]2nc(-c3ccncc3)nn2-c2ccccc2)sc1C`?
CtBP-E1A inh: -87.9*; Six1-Eya2 inh: -91.2*

How did COc1cccc(/C=N/Nc2ncnc3c2ncn3Cc2ccccc2)c1O do in these assays?
CtBP-E1A inh: -87.1*; JMJD2E inh: inconclusive; Six1-Eya2 inh: -77.9*; L3MBTL1 block: -1.4%

What do the screens show for `COc1cc(NC(=O)c2cnc(N)s2)cc(C(=O)Nc2cccc(C(F)(F)F)c2)c1`?
CtBP-E1A inh: -5.1; JMJD2E inh: 20µM*; Six1-Eya2 inh: 0.4

What do the screens show for `NCCCCNCCCN`?
CtBP-E1A inh: 5.2; JMJD2E inh: -2.8%; Six1-Eya2 inh: 1.3

Results for CCOC(=O)c1oc2c(c1C)C(=O)CCC2 ?
CtBP-E1A inh: 17.1; JMJD2E inh: -1.7%; Six1-Eya2 inh: 2.3; L3MBTL1 block: -1.3%

Results for O=C(CSc1ccc(-c2cccnc2)nn1)N1CCCc2ccccc21 ?
JMJD2E inh: 5.3%

How did Nc1c(Br)cc(Br)c2c1C(=O)c1c(cccc1S(=O)(=O)O)C2=O do in these assays?
CtBP-E1A inh: -73.6*; Six1-Eya2 inh: inconclusive

What do the screens show for `COc1cccc(CNC(=O)c2cc3c(C)nc4ccccc4c3o2)c1`?
CtBP-E1A inh: -65.6*; JMJD2E inh: -14.8%; Six1-Eya2 inh: inconclusive

How did CC/C=C\C/C=C\C/C=C\C/C=C\C/C=C\C/C=C\CCC(=O)NCCO do in these assays?
JMJD2E inh: -5.2%

How did Cc1cc(C(=O)CCl)c(C)n1-c1cccc(S(=O)(=O)N2CCOCC2)c1 do in these assays?
CtBP-E1A inh: -91.4*; JMJD2E inh: -12.5%; Six1-Eya2 inh: -68.5*

Results for Cc1cccc(NC2=Nc3ccccc3N3C2=Nc2c(c(C)nn2-c2ccccc2)C3c2ccc(O)c(O)c2)c1 (stereo not drawn) ?
CtBP-E1A inh: 13.0; JMJD2E inh: inconclusive; Six1-Eya2 inh: 14.5; L3MBTL1 block: 12.2%

How did Nc1ccc(N=Nc2ccccc2)c2cccnc12 do in these assays?
CtBP-E1A inh: -72.7*; Six1-Eya2 inh: -65.2*

Results for CCCCCCCCOC(=O)c1cc([N+](=O)[O-])c(Sc2ncnc3nc[nH]c23)c([N+](=O)[O-])c1 ?
CtBP-E1A inh: 6.7; Six1-Eya2 inh: -13.1

How did O=C(CSc1nnc(COc2ccc(Cl)cc2)o1)Nc1nccs1 do in these assays?
CtBP-E1A inh: inconclusive; Six1-Eya2 inh: -86.9*

What do the screens show for `CC(NC(=O)COc1ncnc2cc([N+](=O)[O-])ccc12)c1ccccc1` (stereo not drawn)?
CtBP-E1A inh: -2.6; JMJD2E inh: -8.7%; Six1-Eya2 inh: 0.1; L3MBTL1 block: 3.2%

Results for S=c1nc[nH]c2nc[nH]c12 ?
CtBP-E1A inh: -2.8; JMJD2E inh: 20µM*; Six1-Eya2 inh: -2.7; L3MBTL1 block: 9.4%

How did O=[N+]([O-])c1cc(Cl)cc(/C=N\Nc2ccccn2)c1O do in these assays?
CtBP-E1A inh: -87.3*; JMJD2E inh: -6.1%; Six1-Eya2 inh: -94.7*; L3MBTL1 block: 2.9%

What do the screens show for `O=C(CSc1n[nH]c(-c2ccccn2)n1)Nc1ccccc1F`?
CtBP-E1A inh: 1.0; Six1-Eya2 inh: -92.4*

How did CCOc1ccc(CCNC(=O)COC(=O)Cn2nc(C)c([N+](=O)[O-])c2C)cc1OCC do in these assays?
CtBP-E1A inh: -0.6; Six1-Eya2 inh: 0.0; L3MBTL1 block: 6.0%

What do the screens show for `Cc1cccc(OCc2nnc(SCC(=O)Nc3nccs3)o2)c1`?
CtBP-E1A inh: -93.1*; JMJD2E inh: inconclusive; Six1-Eya2 inh: -94.4*; L3MBTL1 block: -14.6%

Results for CN(C)c1ccc(NC(=O)CN2CCC(N3CCCCC3)CC2)cc1 ?
CtBP-E1A inh: 10.7; JMJD2E inh: 31.6µM*; Six1-Eya2 inh: -0.8

What do the screens show for `CCc1ccc[n+](-c2[nH]c(=O)sc2/C=N/NC([S-])=Nc2ccccc2)c1`?
CtBP-E1A inh: -22.6; JMJD2E inh: 3.55µM*; Six1-Eya2 inh: inconclusive; L3MBTL1 block: -24.3%

What do the screens show for `O=c1c(O)c(-c2ccc(O)c(O)c2)oc2c(OC3OC(CO)C(O)C(O)C3O)c(O)cc(O)c12` (stereo not drawn)?
JMJD2E inh: 1.8%

What do the screens show for `Nc1ncnc2c1nc(Sc1ccc(Cl)cc1)n2[C@H]1O[C@@H]2COP(=O)(O)O[C@H]2[C@@H]1O`?
JMJD2E inh: 4.9%

Results for COc1ccc(C(CCN2CCN(c3ccccc3)CC2)c2c(O)cc(OC)cc2OC)cc1 (stereo not drawn) ?
CtBP-E1A inh: -29.3; JMJD2E inh: 5.0%; Six1-Eya2 inh: inconclusive

How did Cc1oc2c(C)c3oc(=O)c(CCC(=O)O)c(C)c3cc2c1-c1ccccc1 do in these assays?
Six1-Eya2 inh: -29.2

How did CCCn1c(SCC(=O)NNC(=O)c2ccc(C)cc2)nnc1C(C)C do in these assays?
CtBP-E1A inh: -16.2; Six1-Eya2 inh: -0.5

What do the screens show for `COc1cc(/C=C2\SC(c3ccc(C)cc3)=NC2=O)cc(OC)c1O`?
CtBP-E1A inh: inconclusive; JMJD2E inh: inconclusive; Six1-Eya2 inh: -14.7; L3MBTL1 block: inconclusive
